Screens: PubChem BioAssay, several laboratories
aDG glyco act: increases alpha dystroglycan glycosylation. Pro5-aDG cells, alpha-DG glycosylation AlphaScreen (IIH6); 0% Pro5, 100% B10-LARGE cell signal. activation, % at 10 µM. 360,000 compounds, 0.22% hits. AID 624168;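 active = activation of at least 8% versus controls, or a plate z-score of at least 8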;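 also: Pro5 are CHO cells carrying HIG-tagged alpha-DG that lacks glycosylation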
FAS-TE inh: inhibitors of human fatty acid synthase thioesterase domain. P49327. recombinant FAS-TE, OMFH fluorogenic substrate, fluorescence endpoint. inhibition, % at 15 µM. 360,000 compounds, 0.67% hits. AID 602261;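 active = compounds whose normalised, plate-corrected inhibition of enzyme fluorescence in the single-dose primary screen is 50% or more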
GRIN3A LBD mod: modulators (binders) of human NR3A ligand-binding domain | NR3A LBD differential scanning fluorimetry, Tm shift; 0% = protein alone, 100% = glycine-bound protein | Tm shift relative to glycine control, % at 25 µM | 340,000 compounds, 2.5% hits | AID 1259313;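 active = melting temperature shift of at least 10% of the positive control shift, at one fixed dose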
ADAM17 inh: inhibits human ADAM17 | P78536 | recombinant ADAM17, EDANS/DABCYL FRET peptide cleavage | inhibition, % at 6.95 µM | 370,000 compounds, 0.83% hits | AID 720648;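 active = inhibition above the mean of compounds lying between control limits plus 3 SD, set per campaign, cut at about 8.5% in these data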
Target sequence (P78536 215-824 limits assumed): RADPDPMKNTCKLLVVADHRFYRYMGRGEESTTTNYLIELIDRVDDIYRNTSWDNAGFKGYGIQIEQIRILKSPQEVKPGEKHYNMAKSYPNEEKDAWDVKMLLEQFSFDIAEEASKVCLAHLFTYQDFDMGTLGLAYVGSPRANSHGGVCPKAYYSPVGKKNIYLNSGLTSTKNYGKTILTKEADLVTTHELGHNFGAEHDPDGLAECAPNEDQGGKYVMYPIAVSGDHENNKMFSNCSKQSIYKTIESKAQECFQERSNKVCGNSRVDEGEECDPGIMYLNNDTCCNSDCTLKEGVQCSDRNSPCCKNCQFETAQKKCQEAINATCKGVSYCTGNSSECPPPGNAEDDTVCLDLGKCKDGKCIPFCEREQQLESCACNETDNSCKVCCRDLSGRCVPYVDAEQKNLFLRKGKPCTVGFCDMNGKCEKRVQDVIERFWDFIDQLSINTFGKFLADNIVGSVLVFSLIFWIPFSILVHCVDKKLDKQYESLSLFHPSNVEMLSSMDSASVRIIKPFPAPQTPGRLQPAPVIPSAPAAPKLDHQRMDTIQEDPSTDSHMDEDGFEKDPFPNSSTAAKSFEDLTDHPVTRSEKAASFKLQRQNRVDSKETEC
ADAM10 inh: inhibits human ADAM10 | O14672 | recombinant ADAM10, EDANS/DABCYL FRET peptide cleavage, 3 h | inhibition, % at 7 µM | 370,000 compounds, 0.62% hits;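 active = inhibition above a per-campaign cutoff equal to the mean of compounds falling between control-based bounds plus 3 SD, cut at about 20% in these data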
A number is an active result; – = inactive; · = no result shown. Most compounds without a hit are left out; they make up all but 4% or so of the library.

SMILES	aDG glyco act	FAS-TE inh	GRIN3A LBD mod	ADAM17 inh	ADAM10 inh
O=C(N/N=C/c1cn(Cc2ccccc2)c2ccccc12)c1cc(O)cc(O)c1	–	–	–	–	–
O=C(NCc1ccccc1)[C@H]1CCCN1C(=O)[C@H]1CCCN1C(=O)C1CCCCC1	·	·	·	–	–
CNc1oc(-c2ccccc2F)nc1S(=O)(=O)c1ccc(C)cc1	–	–	13	–	–
O=C(COc1c(F)c(F)c(C(F)(F)F)c(F)c1F)Nc1ccc(N2CCOCC2)c(Cl)c1	–	–	11.3	–	–
COc1ccc(Nc2nc(-c3ccccc3)c(C(=O)Nc3cccnc3)s2)cc1	–	–	19	–	–
COc1cc(C(=O)NC(=S)Nc2ccc(Cl)cn2)cc(OC)c1OC	–	–	–	–	–
CCSc1nnc(NC(=O)CSc2nc(CC)nc3c2c(=O)n(C)c(=O)n3C)s1	–	–	14	–	–
COc1ccc(NC(=O)c2ccc(CN(c3cc(Cl)ccc3C)S(=O)(=O)c3ccccc3)cc2)cc1OC	–	62.2	–	–	–
CCOC(=O)CSc1ccc(S(=O)(=O)N(C)C2CCCCC2)cc1[N+](=O)[O-]	–	–	–	–	24
O=C(Nc1ccc(-c2csc(Nc3ccc(Cl)cc3)n2)cc1)c1ccccc1	–	–	–	–	–
O=C(NC(Cc1ccccc1)C(=O)O)/C(=C/c1ccccc1)NC(=O)c1ccccc1 (configuration not stated)	–	–	14	–	–
COc1ccc(NC(=O)c2ccc(S(=O)(=O)N(C)C)cc2)cc1OC	–	–	20.2	–	–
O=C(CC1C(=O)NCCN1Cc1cccc(F)c1)NC1CCCCC1 (configuration not stated)	–	–	–	–	–
Cc1ccc(S(=O)(=O)N2CCN(Cc3ccccc3C(F)(F)F)CC2)cc1	–	–	20.2	–	–
Oc1ccc(-c2cnc3ccccc3n2)cc1	–	–	37	–	–
O=C(/C=C/c1ccc2c(c1)OCO2)NCCSCc1ccc(Cl)cc1Cl	–	–	–	–	–
CC1CC(C)CN(C(=O)c2ccccc2Nc2ccc(SC(F)F)cc2)C1 (configuration not stated)	–	–	–	–	–
CCN1CCN(C(c2cccs2)C(C)NS(=O)(=O)c2ccc(F)cc2)CC1 (configuration not stated)	–	–	–	–	–
O=C(Nc1ccc(F)cc1)c1nsc(Cl)c1Cl	–	–	–	–	–
Cn1c(CC(=O)NCCO)c(Sc2ccccc2)c2ccccc21	–	–	–	–	–
C=CCC[C@H](Cc1ccc(F)cc1)C(=O)OC[C@H](Cc1c[nH]c2ccccc12)NC(=O)[C@@H](CC=C)CC(=O)NCCO	–	–	–	–	26
COC(=O)Cn1c(=NC(=O)c2nc3ccccc3s2)sc2cc(S(N)(=O)=O)ccc21	–	–	–	–	–
CCc1cccc2c(C(=O)CN3C(=O)C(=O)N(C4CCCC4)C3=O)c[nH]c12	–	–	23.1	–	–
O=C(/C(C=Nc1ccc(Br)cc1)=C(/O)c1ccco1)C(F)(F)F	–	–	–	–	–
CCc1ccc(NC(=O)c2ccc3nc(N)sc3c2)cc1	–	–	15.8	–	–
SMILES	aDG glyco act	FAS-TE inh	GRIN3A LBD mod	ADAM17 inh	ADAM10 inh
O=c1cc(-c2ccccc2Cl)oc2c(NS(=O)(=O)c3ccccc3C(F)(F)F)ccc(O)c12	–	–	–	–	–
O=C(N/N=C/c1cccnc1)c1cccc(NC(=O)c2ccc(Cl)cc2)c1	–	–	16.4	·	·
O=C1OC(c2ccccc2)(c2cc(Br)c(O)c(Br)c2)c2ccccc21 (configuration not stated)	–	–	–	–	–
COc1ccc(C)cc1NCc1ccc(OC)c(C)c1OC	–	–	–	–	–
Cc1nc2scc(-c3cccs3)c2c(=O)[nH]1	–	–	–	–	–
Cc1ccc2c(c1)=C(c1ccccc1)N(O)CC(=O)N=2	–	–	–	–	–
O=C(C1CCN(S(=O)(=O)c2cccc3cccnc23)CC1)N1CCN(Cc2ccccc2)CC1	–	–	–	–	–
COc1ccc(CN2C(=O)c3ccccc3C(/C=N/OCc3ccc(Cl)cc3)C2=O)cc1 (configuration not stated)	–	–	11.3	–	–
Cc1cc(C)n(S(=O)(=O)c2cccc(Cl)c2Cl)n1	–	–	–	–	–
O=C(CCS(=O)(=O)c1ccccc1)Nc1ccc(-c2nc3ccccc3s2)cc1	–	–	–	–	–
COc1ccc2cc(/C=N/O)c(Cl)nc2c1	–	–	–	–	–
COc1ccc(O)c(/C=N/NC(=O)c2ccc(OCc3cccc(Br)c3)cc2)c1	–	–	27	–	–
O=C(Nc1ccc(Cl)cn1)C1CCN(S(=O)(=O)c2cccs2)CC1	–	–	–	–	–
C=CCOc1ccccc1CNc1ccc2[nH]c(=O)[nH]c2c1	–	–	–	–	–
CC(=O)c1cccc(Nc2nc(-c3cccnc3)cs2)c1	–	–	–	–	–
O=C(Cn1cc(/C=N/NC(=O)c2ccccc2Br)c2ccccc21)Nc1ccc(F)cc1	–	–	10	–	–
COc1c2occc2c(OC)c2c(=O)cc(C(F)(F)F)oc12	–	–	16	–	–
COc1ccccc1/C=C/C(=O)Nc1cccc(C(C)=O)c1	–	–	21	–	–
CCn1c2ccccc2c2cc(/C=N/NC(=O)c3ccc(O)cc3)ccc21	–	–	38	–	–
NC(N)=NS(=O)(=O)c1ccc(NC(=S)NC(=O)/C=C/c2cccs2)cc1	–	–	11	–	–
CCC(C)NC(=O)Cn1cnc2sc(C)c(S(=O)(=O)N3CCN(c4ncccn4)CC3)c2c1=O (configuration not stated)	–	–	14.3	–	–
Cc1cc(N2C(=O)C(O)=C(C(=O)c3cc4ccccc4o3)C2c2ccc(Cl)cc2)no1 (configuration not stated)	–	–	–	–	–
O=C(CCN1C(=O)/C(=C/c2ccc(F)cc2)SC1=S)Nc1cc([N+](=O)[O-])ccc1O	–	–	18	–	–
CCN(CC)c1ccc(/C=N/NC(=O)c2ccc3c(c2)OCCO3)cc1	–	–	–	–	–
Cc1ccc(C2=NOC(=O)/C2=C\c2ccc(C)o2)cc1	–	–	13.4	–	–
Nc1ccccc1-c1nnc(-c2ccccc2N)n1N	–	–	–	–	–
C=CCn1c(SCc2ccc(C(=O)Nc3nccs3)cc2)nnc1-c1ccc(C)c(Cl)c1	–	–	–	8.8	–
